High-throughput results (PubChem)
SENP8 block-1: blocks the human protease SENP8; purified SENP8, Z-RLRGG-aminoluciferin cleavage, luminescence; hit rate 1.2% among 330,000; inhibition, % at 10 µM; Q96LD8; AID 2540; in the data active means inhibition above about 50%
SENP7 block: blocks the human protease SENP7; Q9BQF6; recombinant SENP7, Z-RLRGG-aminoluciferin luminescence, 40 min; inhibition, % at 5 µM; hit rate 1.5% among 330,000; AID 434973;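 active means inhibition above about 50% at the single test dose, limit read from the data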
SENP8 block-2: SENP8 (human) protease inhibition; Q96LD8; recombinant SENP8, Nedd8 substrate fluorescence; inhibition, % at 20 µM; hit rate 0.64% among 360,000; in the data active means inhibition mostly above about 40%, no sharp cut-off; inactive means mostly below about 27%
SENP6 inh: inhibitors of human SENP6 protease; Recombinant SENP6 catalytic domain, aminoluciferin luminescence; inhibition, % at 10 µM; hit rate 1.8% among 330,000;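 active means inhibition above about 50% at the single tested dose, limit read from the data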
Target sequence (Q9GZR1 628-1112 limits assumed): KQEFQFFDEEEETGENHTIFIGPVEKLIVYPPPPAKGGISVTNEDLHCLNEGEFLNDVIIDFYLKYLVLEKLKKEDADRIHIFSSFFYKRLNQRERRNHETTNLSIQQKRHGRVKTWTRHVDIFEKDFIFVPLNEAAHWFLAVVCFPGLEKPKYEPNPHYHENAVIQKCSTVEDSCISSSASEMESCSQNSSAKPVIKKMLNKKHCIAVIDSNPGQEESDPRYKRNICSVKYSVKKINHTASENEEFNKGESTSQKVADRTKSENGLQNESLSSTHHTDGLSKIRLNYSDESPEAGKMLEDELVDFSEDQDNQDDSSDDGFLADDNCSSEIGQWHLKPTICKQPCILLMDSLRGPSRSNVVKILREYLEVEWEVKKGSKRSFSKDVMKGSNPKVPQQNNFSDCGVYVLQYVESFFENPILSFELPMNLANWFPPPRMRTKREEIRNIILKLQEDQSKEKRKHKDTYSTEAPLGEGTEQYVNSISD
HSP90 refold inh: inhibitors of HSP90 luciferase refolding in rabbit reticulocyte lysate; inhibition, % at 5.6 µM; luciferase refolding luminescence, 3 h; AID 1789; hit rate 0.91% among 290,000;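 active means inhibition above the screen-wide mean plus 3 SD, computed separately per campaign, cut at about 16% in these data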;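 further: inhibitors lower the luminescence because luciferase stays unfolded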
SENP8 confirm: confirmation of human SENP8 protease inhibitors. inhibition, % at 12.5 µM. shares compounds with SENP7 block. hit rate 40% among 6,200. AID 488912. Recombinant SENP8, Z-RLRGG-aminoluciferin luminescence, 60 min;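 active means mean inhibition across replicates above about 50%, limit read from the data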
SENP6 conf: confirmation of human SENP6 protease inhibitors; shares compounds with SENP7 block; recombinant SENP6, Z-RLRGG-aminoluciferin luminescence; inhibition, % at 12.5 µM; hit rate 58% among 6,200; AID 488915
SENP7 confirm: human SENP7 inhibition, confirmed. shares compounds with SENP7 block. recombinant SENP7, Z-RLRGG-aminoluciferin luminescence, 40 min. inhibition, % at 12.5 µM. hit rate 69% among 6,200. AID 488917
Casp3 SENP sel: caspase-3 inhibition (SENP selectivity assay). inhibition, % at 12.5 µM. shares compounds with SENP7 block. AID 488918. hit rate 60% among 6,200. purified caspase-3, Z-DEVD-aminoluciferin luminescence, 60 min;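 active means mean inhibition above about 50%, limit read from the data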
Target sequence (P42574 28-227 limits assumed): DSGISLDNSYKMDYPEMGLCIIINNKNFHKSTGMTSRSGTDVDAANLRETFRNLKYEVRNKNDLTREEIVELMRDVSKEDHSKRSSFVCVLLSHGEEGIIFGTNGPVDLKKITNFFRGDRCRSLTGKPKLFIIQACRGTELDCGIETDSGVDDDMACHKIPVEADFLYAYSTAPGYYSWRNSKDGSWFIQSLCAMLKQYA
SENP luc ctr: interferes with luciferase luminescence in SENP counter-screen; hit rate 39% among 6,200; inhibition, % at 12.5 µM; AID 488919; shares compounds with SENP7 block; Pre-incubated SENP8/Z-RLRGG-aminoluciferin, luciferase luminescence interference;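 active means mean inhibition above about 50% when retested at one dose, limit read from the data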
Large screens that a line does not name were inactive (follow-up assays come after a bar, where shown). Hits are enriched below; roughly 2.8% of the tested compounds scored in any of these assays.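 How the source made its calls, unless noted: active means mean inhibition above about 50% in the one-dose retest (limit read from the data); inactive means the rest.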

COc1ccc(C(=O)O/N=C(\C)c2ccccc2)cc1	SENP8 block-1 97.2, SENP7 block 100.5, SENP6 inh 95.5 | SENP8 confirm 99.7 | SENP6 conf 100.6 | SENP7 confirm 103.3 | Casp3 SENP sel 99.1 | SENP luc ctr 98.4
Cc1cc(NC(=O)c2ccoc2C)ccc1Br	SENP8 block-1 97, SENP7 block 97, SENP6 inh 100 (no result: HSP90 refold inh) | SENP8 confirm 98 | SENP6 conf 99 | SENP7 confirm 102 | Casp3 SENP sel 95 | SENP luc ctr 96
CCOC(=O)c1nnsc1NC(=O)Nc1ccc(OC)cc1	SENP7 block 51.2 | SENP8 confirm inactive | SENP6 conf inactive | SENP7 confirm inactive | Casp3 SENP sel inactive | SENP luc ctr inactive
COc1ccc(-c2cc(-c3ccccc3O)[nH]n2)cc1	SENP8 block-1 92, SENP7 block 94, SENP6 inh 97 | SENP8 confirm 96 | SENP6 conf 97 | SENP7 confirm 102 | Casp3 SENP sel 78 | SENP luc ctr 94
O=C(N/C=C/c1ccccc1)c1ccccc1	SENP8 block-1 58.4, SENP6 inh 70.8 (no result: HSP90 refold inh) | SENP8 confirm inactive | SENP6 conf inactive | SENP7 confirm 82.1 | Casp3 SENP sel 63.2 | SENP luc ctr inactive
CCOC(=O)c1cnc2c(-c3ccccc3)cnn2c1N	SENP7 block 72 | SENP8 confirm inactive | SENP6 conf inactive | SENP7 confirm inactive | Casp3 SENP sel inactive | SENP luc ctr inactive
COc1ccc(CNC(=O)c2sc(=O)n(Cc3ccc(S(=O)(=O)N(C)C)cc3)c2C)cc1	none (no result: SENP8 block-1, SENP7 block, SENP6 inh, HSP90 refold inh)
Cc1cc(NC(=O)c2ccccc2)sc1C	SENP8 block-1 89.8, SENP7 block 94.0, SENP6 inh 94.2 | SENP8 confirm inactive | SENP6 conf 96.3 | SENP7 confirm 102.7 | Casp3 SENP sel 96.3 | SENP luc ctr 95.2
CCOC(=O)c1ccc(NC(=S)NC(=O)c2cncc(Br)c2)cc1	none
COc1ccc(-c2cc(-c3ccccc3)n[nH]2)c(O)c1	SENP8 block-1 66, SENP7 block 65, SENP6 inh 68 | SENP8 confirm 74 | SENP6 conf 72 | SENP7 confirm 90 | Casp3 SENP sel inactive | SENP luc ctr 72
O=C1N(c2ccccc2)c2ccccc2[C@]12C[C@H](O)CO2	none (no result: SENP8 block-1, SENP7 block, SENP6 inh, HSP90 refold inh)
COc1cccc(NC(=O)/C=C/c2ccco2)c1	SENP8 block-1 84.4, SENP7 block 91.6, SENP6 inh 58.5 | SENP8 confirm inactive | SENP6 conf 87.5 | SENP7 confirm 99.5 | Casp3 SENP sel 93.2 | SENP luc ctr 87.7
O=C(c1ccc(Br)cc1)c1cc2ccc(O)cc2oc1=O	SENP8 block-1 92, SENP7 block 51, SENP6 inh 90 | SENP8 confirm 92 | SENP6 conf 95 | SENP7 confirm 101 | Casp3 SENP sel 96 | SENP luc ctr 95
O=C(N[C@@H]1C/C=C\C[C@@H](CC(=O)N(CCO)Cc2ccccc2)C(=O)NC[C@H](c2ccccc2)OC1=O)OCC1c2ccccc2-c2ccccc21	none (no result: HSP90 refold inh)
Clc1c(-c2ccccc2)nc2ccccn12	SENP8 block-1 55.4, SENP7 block 54.5, SENP6 inh 64.7 | SENP8 confirm inactive | SENP6 conf inactive | SENP7 confirm 79.7 | Casp3 SENP sel 65.8 | SENP luc ctr inactive
CC(=O)Nc1ccc(S(=O)(=O)NNC2=NS(=O)(=O)c3ccccc32)cc1	none
COc1cc2c(C#N)c(N3CCCCC3)nc(N)c2c(N)n1	SENP8 block-1 62, SENP6 inh 66 | SENP8 confirm inactive | SENP6 conf inactive | SENP7 confirm inactive | Casp3 SENP sel inactive | SENP luc ctr inactive
Cc1ccc2c(c1)NC(=O)c1cccnc1N2	SENP6 inh 52 | SENP8 confirm inactive | SENP6 conf inactive | SENP7 confirm 65 | Casp3 SENP sel 63 | SENP luc ctr inactive
Cc1onc(-c2ccccc2)c1C(=O)N1CCN(CCc2ccccc2)CC1	none
Cn1c(=O)c2c(nc(CN3CCOCC3)n2CCN2CCOCC2)n(C)c1=O	none
CCOc1cc2c(C#N)c(N3CCCCC3)nc(N)c2c(N)n1	SENP8 block-1 65, SENP6 inh 69 | SENP8 confirm inactive | SENP6 conf inactive | SENP7 confirm inactive | Casp3 SENP sel inactive | SENP luc ctr inactive
O=[N+]([O-])c1cccc(-c2noc(-c3ccco3)n2)c1	SENP7 block 54.3, SENP6 inh 68.3 | SENP8 confirm inactive | SENP6 conf inactive | SENP7 confirm inactive | Casp3 SENP sel inactive | SENP luc ctr inactive
COC(=O)CCCC1=CC2=CC(=O)C(C)(OC(=O)c3cccs3)C(=O)C2=CN1Cc1ccccc1 (stereo unspecified)	none (no result: HSP90 refold inh)
O=C(CSc1ncnc2c1cnn2-c1cccc(Cl)c1)NCC1CCCO1 (stereo unspecified)	SENP8 block-1 87, SENP6 inh 89 | SENP8 confirm inactive | SENP6 conf inactive | SENP7 confirm inactive | Casp3 SENP sel inactive | SENP luc ctr inactive
CCOCC(=O)Nc1cc(C(=O)Nc2ccccc2)ccc1Cl	none
O=C(/C=C/c1ccc2c(c1)OCO2)c1ccc(F)cc1	none
COc1ccc(CN2CCC(C(N)=O)CC2)cc1OCc1ccccc1	none
CCCc1nn(C)c(C(=O)Nc2ccc3ccccc3c2)c1Cl	SENP6 inh 52.0 | SENP8 confirm inactive | SENP6 conf inactive | SENP7 confirm inactive | Casp3 SENP sel inactive | SENP luc ctr inactive
Cc1ccc(C(=O)COC(=O)c2ccc(Cl)c(N)c2)s1	SENP8 block-1 54, SENP7 block 56, SENP6 inh 66 (no result: HSP90 refold inh) | SENP8 confirm 50 | SENP6 conf inactive | SENP7 confirm 84 | Casp3 SENP sel inactive | SENP luc ctr inactive
COc1ccc(-c2cc(=O)c3cc(F)ccc3[nH]2)cc1	none
Cc1nonc1C(=O)N/N=C/c1ccc([N+](=O)[O-])o1	none
Cc1[nH]n(C(N)=S)c(=O)c1N=Nc1ccc(Br)cc1	SENP8 block-1 92, SENP7 block 82, SENP6 inh 93 | SENP8 confirm inactive | SENP6 conf inactive | SENP7 confirm inactive | Casp3 SENP sel inactive | SENP luc ctr inactive
c1ccc(-n2nc3c(ccc4cnnc43)[nH]2)cc1	SENP8 block-1 74, SENP7 block 87, SENP6 inh 89 | SENP8 confirm 50 | SENP6 conf 83 | SENP7 confirm 97 | Casp3 SENP sel 71 | SENP luc ctr inactive
